Data reported in PubChem BioAssay AID425 (Sanford-Burnham Center for Chemical Genomics, 2006).
The campaign covered roughly 110,000 compounds. About 190 (0.17%) were called active. Only a selection was taken, and actives are over-represented in it overall. Entries with a potency or affinity are not part of this list. A number with no mark means an inactive call. Rule as the data show it: active = inhibition above about 50%; inactive = the rest.

These compounds were tested against Dual specificity protein phosphatase 6 (Rattus norvegicus) (UniProt Q64346) (assay: inhibition of rat DUSP6 enzyme activity – biochemical, in vitro, primary screen (AID 425;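 also: plate controls were vehicle for no effect and reference inhibitor for full effect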)). Conditions: recombinant MKP-3 phosphatase activity, fluorescence; at 20 µM; active compounds read high.
Dual specificity protein phosphatase 6 (Rattus norvegicus), sequence (Q64346 whole entry, looked up): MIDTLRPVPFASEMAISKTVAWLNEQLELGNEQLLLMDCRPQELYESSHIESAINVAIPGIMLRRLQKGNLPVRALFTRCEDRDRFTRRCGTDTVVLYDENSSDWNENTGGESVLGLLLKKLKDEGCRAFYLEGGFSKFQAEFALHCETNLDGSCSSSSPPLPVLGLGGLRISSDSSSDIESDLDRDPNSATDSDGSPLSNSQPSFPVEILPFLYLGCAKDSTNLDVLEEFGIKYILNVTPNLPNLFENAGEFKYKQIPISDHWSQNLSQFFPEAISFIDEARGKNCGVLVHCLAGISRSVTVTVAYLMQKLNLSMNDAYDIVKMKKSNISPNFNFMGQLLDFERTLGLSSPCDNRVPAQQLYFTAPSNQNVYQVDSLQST
Compound `CCN1CCN(c2ccc(C(F)(F)F)cn2)CC1` has an inhibition of 2.1%. Compound `C=CCN1C(=O)/C(=C\c2ccc(C)o2)C(=O)NC1=S` has an inhibition of 8.6%. `CN(C)C(=O)Oc1ccc(OC(=O)c2ccccc2)cc1` showed an inhibition of -6.4%. Work on `CN1C(=O)C(=Cc2cccn2-c2cccc([N+](=O)[O-])c2)C(=O)N(C)C1=O` yielded an inhibition of 4.9%. Work on `O=C1c2ccccc2C2(c3ccc(Cl)cc3)NCCN12` (stereo not given) yielded an inhibition of -7.5%. Compound `CCOC(=O)C1CCN(/C=C2/C(=O)NC(=O)N(Cc3ccco3)C2=O)CC1` has an inhibition of -5.2%. For `CN(C)c1ccc(C=C2C(=O)NC(=S)N(c3ccccc3F)C2=O)cc1`, the inhibition was -0.6%. With `O=C1NC(=O)N(c2cccc(Br)c2)C(=O)/C1=C/c1ccco1` the inhibition was 97.8% (active). For `CCN1C(=O)/C(=C/c2ccoc2)C(=O)NC1=S`, the inhibition was 107% (active). `O=C1NC(=O)N(c2ccc(Cl)cc2)C(=O)/C1=C/c1ccc(Br)o1` was tested, and the inhibition was 41.4%. `O=C1NC(=O)N(Cc2ccccc2)C(=O)/C1=C\C=C\c1ccco1` was tested, and the inhibition was 3.4%. With `CCOc1ccc(N2C(=O)/C(=C/c3ccc(Br)o3)C(=O)NC2=S)cc1` the inhibition was 104% (active). For `CCC1(c2ccccc2)C(=O)NC(=O)N(C(=O)c2cccc(F)c2)C1=O` (stereo not given), the inhibition was -3.3%. In the case of `C=CCN1C(=O)/C(=C\C=C\c2ccco2)C(=O)NC1=S`, the inhibition is reported as 83.7% (active). Compound `O=C1NC(=S)N(c2cccc(Br)c2)C(=O)/C1=C/c1cccs1` has an inhibition of 5.7%. Compound `C=CCN1C(=O)/C(=C\c2cccn2-c2ccc([N+](=O)[O-])cc2)C(=O)NC1=S` has an inhibition of 37.5%. With `C=CCN1C(=O)/C(=C\c2cccn2-c2cccc([N+](=O)[O-])c2)C(=O)NC1=S` the inhibition was 94.7% (active). For `CN(C)C(=O)Oc1ccc([N+](=O)[O-])cc1`, the inhibition was -1.2%. Compound `Cc1ccc(C=C2C(=O)N(C)C(=O)N(C)C2=O)o1` has an inhibition of -11.1%. For `Cc1ccc(C=C2C(=O)NC(=S)N(c3ccccc3F)C2=O)s1`, the inhibition was 3%. Work on `O=[N+]([O-])c1ccc(N2CCNCC2)cc1NCCOc1ccccc1` yielded an inhibition of 3.6%. `O=C1NC(=O)N(c2ccccc2)C(=O)/C1=C/c1ccoc1` was tested, and the inhibition was 4.9%. Compound `C=CCN1C(=O)NC(=O)C(=Cc2cccn2C)C1=O` has an inhibition of 2.3%. For `CCC1(C)CC(CCNCc2ccccc2)(c2ccc(C)cc2)CCO1` (stereo not given), the inhibition was -4%. For `COc1ccc(N2C(=O)/C(=C/c3ccc(I)o3)C(=O)NC2=S)cc1`, the inhibition was 108% (active). In the case of `Oc1ccc(CC2CC3CCN2CC3)cc1O` (stereo not given), the inhibition is reported as -5.2%. `CCOc1c(P(=S)(N(C)C)N(C)C)c(C)nn1-c1ccccc1` showed an inhibition of -4.3%. Compound `CC1CCC(C(=O)NC(C(=O)N2CCC3(CC2)OCCO3)C(C)C)CC1` (stereo not given) has an inhibition of -15.8%. With `CCOc1ccc2ccccc2c1/C=C1\C(=O)NC(=S)N(c2ccccc2)C1=O` the inhibition was 0.5%. For `CN(CN1C(=O)C(=O)c2cc([N+](=O)[O-])ccc21)[N+](=O)[O-]`, the inhibition was 86.6% (active). Compound `CC(C)c1ccc(N2C(=O)NC(=O)/C(=C/c3ccco3)C2=O)cc1` has an inhibition of 4.9%. With `CCCc1[nH]nc2c1C1(C(=O)N(CC(N)=O)c3ccccc31)C(C(=O)OC)=C(N)O2` (stereo not given) the inhibition was -2.9%. For `Cn1cc(/C=C2\C(=O)NC(=O)N(Cc3ccccc3)C2=O)c2ccccc21`, the inhibition was 2.1%. In the case of `COc1ccc(CN2C(=O)NC(=O)/C(=C\c3ccoc3)C2=O)cc1`, the inhibition is reported as 5.2%. With `O=C1NC(=S)N(c2ccc(Cl)cc2)C(=O)/C1=C/c1ccc(-c2ccccc2C(=O)O)o1` the inhibition was 6.3%. `Cc1cc(OCc2ccc(F)cc2)c2c3c(c(=O)oc2c1)CCCC3` was tested, and the inhibition was 2.6%. In the case of `CCN1C(=O)/C(=C/c2cccn2C)C(=O)NC1=S`, the inhibition is reported as 108% (active). For `COC(=O)CCCNC(=O)CN1CC(c2ccccc2)CC1=O` (stereo not given), the inhibition was -1.1%. `O=C(c1ccc(N2N=N2)cc1)c1ccc(N2N=N2)cc1` gave an inhibition of -3.2%. Compound `Cc1cccc(N2C(=O)NC(=O)C(=Cc3ccco3)C2=O)c1` has an inhibition of 2.3%. `O=[N+]([O-])c1ccc(N2CCN(Cc3ccccc3)CC2)c(Cl)c1` gave an inhibition of -2.4%. `O=C1N(CN2CCOCC2)c2ccccc2C1(O)c1c[nH]c2ccccc12` (stereo not given) was tested, and the inhibition was 0.3%. With `CCOc1ccc(N2C(=O)NC(=O)/C(=C\c3ccc(C)o3)C2=O)cc1` the inhibition was 3.6%. With `Cn1cccc1/C=C1/C(=O)NC(=S)N(c2ccc(Cl)cc2)C1=O` the inhibition was 77.8% (active). In the case of `O=C1NC(=S)N(c2ccccc2F)C(=O)C1=Cc1ccco1`, the inhibition is reported as 99% (active). In the case of `CCOc1ccc(N2C(=O)/C(=C/c3ccc(C)o3)C(=O)NC2=S)cc1`, the inhibition is reported as 13.5%. Work on `CCN1C(=O)/C(=C/c2ccc(OC)c3ccccc23)C(=O)NC1=S` yielded an inhibition of 2.2%. `CCOc1ccc(N2C(=O)/C(=C/c3ccc(C)cc3)C(=O)NC2=S)cc1` was tested, and the inhibition was 2.5%. For `O=C1NC(=S)N(c2ccc(Br)cc2)C(=O)/C1=C/c1ccc(-c2ccccc2C(=O)O)o1`, the inhibition was 4.4%. `O=C(Nc1cccc(OC(=O)N2CCOCC2)c1)N1CCOCC1` showed an inhibition of 0.2%. `Cc1ccc2nc3c(cc2c1)CC1(C(=O)N(C)C(=O)N(C)C1=O)C1CCCCN31` (stereo not given) was tested, and the inhibition was -20.3%. Work on `O=C1NC(=S)N(c2cccc(Cl)c2)C(=O)/C1=C/c1ccc(Cl)cc1` yielded an inhibition of -0.2%. For `O=C(c1cc2c(s1)CCCC2)N1CCC2(CC1)OCCO2`, the inhibition was -11.3%. With `O=C1NC(=S)N(c2ccccc2)C(=O)/C1=C/c1ccco1` the inhibition was 102% (active). For `CN1C(=O)NC(=O)/C(=C/c2ccc(I)o2)C1=O`, the inhibition was -0.4%. Compound `O=C1NC(=O)C(=Cc2ccc(OCc3cccc(C(=O)O)c3)cc2)C(=O)N1` has an inhibition of -1%. `O=C1NC(=S)N(c2cccc(Br)c2)C(=O)/C1=C/c1ccco1` was tested, and the inhibition was 108% (active). `CCOc1ccc(N2C(=O)/C(=C/c3ccco3)C(=O)NC2=S)cc1` was tested, and the inhibition was 107% (active). `CC(C)N1CCN(Cc2cc(Br)ccc2O)CC1` was tested, and the inhibition was -1.8%. For `Cc1ccccc1C(=O)Nc1cc(Cl)c([N+](=O)[O-])cc1Cl`, the inhibition was 1.4%. `O=c1c2ccccc2nc(-c2ccccc2F)n1-c1ccc(Cl)cc1` gave an inhibition of 3.1%. `CN1C(=O)NC(=O)/C(=C/c2ccc(Br)o2)C1=O` showed an inhibition of 6%. For `Clc1ccc(CCNCc2ccc3c(c2)OCO3)c(Cl)c1`, the inhibition was 1.1%. In the case of `O=C1NC(=S)N(c2ccc(F)cc2)C(=O)/C1=C/c1ccc(Br)o1`, the inhibition is reported as 90.9% (active). `COc1ccc(N2C(=O)/C(=C/c3ccc(-c4cc(C(=O)O)ccc4Cl)o3)C(=O)NC2=S)cc1` was tested, and the inhibition was 9.5%. `O=C(COc1ccc(Cl)cc1)N1CCN(Cc2ccc([N+](=O)[O-])cc2)CC1` showed an inhibition of -0.9%. For `CCOc1ccc(N2C(=O)/C(=C/c3cc(Cl)ccc3O)C(=O)NC2=S)cc1`, the inhibition was 4.8%. `O=C1NC(=S)N(c2cccc(Br)c2)C(=O)/C1=C/C=C/c1ccccc1` showed an inhibition of 11.1%. Compound `CN1CCN(c2ccc(NC(=O)C(C)(C)C)cc2)CC1` has an inhibition of -2.3%. Compound `CN1CCN(Cc2nc3ccccc3n2C)CC1` has an inhibition of -3%.
